The OligoGym collection
Further: reference of the scale not given here.

These sequences were tested against SCAF4 (assay: pooled miR-30 sensor sort-seq; sequence = guide strand). Conditions: shRNA.
Work on TCTACCTGAATTGAACTGCTGC yielded a sensor-assay potency score (higher = more potent) of 0.449.
Sequence TTGAGTTGTCTGAAACAGCTGA has a sensor-assay potency score (higher = more potent) of 0.384.
TAGTACTGCAAACACTTGCAGT was tested, and the sensor-assay potency score (higher = more potent) was -0.842.
TACTATTTGAACTACATGCTTA was tested, and the sensor-assay potency score (higher = more potent) was 0.0032.
TTGTCTGAAACAGCTGAGCCAC showed a sensor-assay potency score (higher = more potent) of -1.31.
With TTAGTGATGAGAATCATCTTGG the sensor-assay potency score (higher = more potent) was 0.534.
TAACATTTTCTGCTACTGGGGC showed a sensor-assay potency score (higher = more potent) of -0.447.

What follows are sequences tested against SCAPER in the same assay as above. Conditions: shRNA.
TAAACATTGATTGCATTGCAGA gave a sensor-assay potency score (higher = more potent) of -1.19.
ATAATCTGCAAGGACATCGTTC was tested, and the sensor-assay potency score (higher = more potent) was -0.342.
With TTATTTTACAGTCCACTGCAGT the sensor-assay potency score (higher = more potent) was -0.733.
Sequence TTACATTCGACCACACTCTGAT has a sensor-assay potency score (higher = more potent) of 0.939.
Sequence TTTTCTTCCATCATCCTGCGTC has a sensor-assay potency score (higher = more potent) of 0.186.
TTGATCTAGCAATTCTTCCTTC was tested, and the sensor-assay potency score (higher = more potent) was 0.245.
In the case of TTCATCTGGAACATAAACCGTC, the sensor-assay potency score (higher = more potent) is reported as 0.155.
In the case of TTGAGTGTAATTCTCCTTGGGA, the sensor-assay potency score (higher = more potent) is reported as 0.0508.
Work on TTAACAATTCTTCTACACGGGC yielded a sensor-assay potency score (higher = more potent) of -0.521.
TTGAGCATCTGTCTTCTCTAGC was tested, and the sensor-assay potency score (higher = more potent) was -0.0428.
For TTCTTTATCACTGTCATCCTTT, the sensor-assay potency score (higher = more potent) was 0.0905.

Each sequence was assayed against SCG3 in the same assay as above. Conditions: shRNA.
For TAATCTTGTCTTCTTCTGCTTC, the sensor-assay potency score (higher = more potent) was -0.063.
TTAATTTTTGTAAAACCTCTGC gave a sensor-assay potency score (higher = more potent) of -0.0676.
TTCTTATAGATTGTCTTTCTTT was tested, and the sensor-assay potency score (higher = more potent) was -0.774.
For TTTATGATCCAATCCACTCTTA, the sensor-assay potency score (higher = more potent) was -0.0664.
TTCTTCATGACTCTTCTCTGAT was tested, and the sensor-assay potency score (higher = more potent) was 0.0122.
Sequence TTGTCATGTTTCTTCAACCATT has a sensor-assay potency score (higher = more potent) of -1.02.
TAGTAGAGTCATAATCATCGAT gave a sensor-assay potency score (higher = more potent) of 0.0703.
For TATTGTTCCATATTTCACCATC, the sensor-assay potency score (higher = more potent) was -0.949.
TAGTTTAGAAACAATCTTGTCA gave a sensor-assay potency score (higher = more potent) of 0.211.
TTTCAAGGTAGGAAACACCTTC showed a sensor-assay potency score (higher = more potent) of 0.087.
TAGTTGATGAAGACCATCTGGA was tested, and the sensor-assay potency score (higher = more potent) was 0.192.

These sequences were tested against SCGB1D4 in the same assay as above. Conditions: shRNA.
ATTAAGTTTGGCAACTTGGAGG showed a sensor-assay potency score (higher = more potent) of -1.05.
With TTTTTAGTGAAGATCAGGGTGT the sensor-assay potency score (higher = more potent) was 0.0112.
In the case of TTCACTTCCAACTTGGCTGCAA, the sensor-assay potency score (higher = more potent) is reported as 1.11.
In the case of TGATCTCAGAAGCAACAGCTGG, the sensor-assay potency score (higher = more potent) is reported as -1.12.
For AAAGATATCTGATCGGTGCAGT, the sensor-assay potency score (higher = more potent) was 0.161.
For TTCAATGAGAGTCGTTTCTTAA, the sensor-assay potency score (higher = more potent) was -0.987.
For TTTCAATGAGAGTCGTTTCTTA, the sensor-assay potency score (higher = more potent) was 0.178.
For TTAAAAGATATCTGATCGGTGC, the sensor-assay potency score (higher = more potent) was 0.0419.
For TATCTGATCGGTGCAGTGCTTC, the sensor-assay potency score (higher = more potent) was -0.707.
AATAAGAAGACTGTGATCTCAG showed a sensor-assay potency score (higher = more potent) of 0.355.
For AAGTTTGGCAACTTGGAGGTTT, the sensor-assay potency score (higher = more potent) was -0.0937.
